According to PubChem BioAssay (NCATS):
Records with an inconclusive call do not appear. Unmarked numbers belong to inactive results. Activity calls are given as the source filed them. The call rests on the fitted dose curve; in most records, active means well fitted cell-killing curve with a large enough effect; inconclusive means small, poorly fitted or top-dose-only effect, or effect the other way; inactive means no such curve, though single readings can be large or run the other way. Non-standard residues stand in square brackets, D forms with d. Residues, ends and D or L forms follow the SMILES beside them. *: point of attachment. Sta = CC(C)C[C@H](N)[C@@H](O)CC(=O)O; Isovaleryl = CC(C)CC(=O)*

Assay: Quantitative High-Throughput drug screen in 47 multiple myeloma cell lines against the NCATS MIPE library collection: KMS12PE_JCRB cell viability assay (AID 1918972); further: nearly all actives have a fitted effect of over 30% in size
Conditions: KMS12PE myeloma viability, CellTiter-Glo ATP, 48 h; series mostly up to 45.8 µM; viability: at the top concentration
Description: PI: Beverly A. Mock Ph.D.
Laboratory of Cancer Biology and Genetics,
Center for Cancer Research, National Cancer Institute,
National Institute of Health, Bethesda, Maryland
Drug resistance and disease progression are common in multiple myeloma (MM) patients, underscoring the need for new therapeutic combinations. […] We hypothesized that effective combinations would reduce MYC expression and enhance p16 activity. […] These preclinical data identify potentially useful drug combinations for evaluation in drug-resistant MM and reveal potential mechanisms of combined drug sensitivity.
Described herein is the primary MIPE qHTS used to cherrypick compounds. Validated compounds were then further tested for potential synergistic activiy.
[1] Peat TJ, Gaikwad SM, Dubois W, Gyabaah-Kessie N, Zhang S, Gorjifard S, Phyo Z, Andres M, Hughitt VK, Simpson RM, Miller MA, Girvin AT, Taylor A, Williams D, D'Antonio N, Zhang Y, Rajagopalan A, Flietner E, Wilson K, Zhang X, Shinn P, Klumpp-Thomas C, McKnight C, Itkin Z, Chen L, Kazandijian D, Zhang J, Michalowski AM, Simmons JK, Keats J, Thomas CJ, Mock BA. Drug combinations identified by high-throughput screening promote cell cycle transition and upregulate Smad pathways in myeloma. Cancer Lett. 2023 Aug 1;568:216284. doi: 10.1016/j.canlet.2023.216284. Epub 2023 Jun 24. PMID: 37356470; PMCID: PMC10408729.
SEQUENCE No. (e.g., 1, 2, 3, etc.); […] (e.g., Cells, Incubation, Reagent, etc.); VALUE and DESCRIPTION.
1; Cells; 5 uL; white, solid bottom 1536-well Greiner assay plate.
2; Compounds; 23 nL; Kalypsis pin tool (Wako USA) equipped with a 1536-well pin head to transfer to the assay plates.
3; Incubation; 48 hours; 37C incubation.
4; Reagent;5uL; CellTiter Glo (Promega).
5; Detector; 425V; Luminescence; Viewlux PerkinElmer.
NOTES (numbers refer to Sequence numbers above)
1. The cell-based screening methods employed in this study were like those previously published. Briefly, the corresponding myeloma cell lines were screened in 1,536-well plates with 500 cells, 5-uL per well for inhibition of cell viability (assessed by measuring ATP levels with CellTiterGlo).
2. NCATS MIPE 4.0 library of approved and investigational drugs were added using the Kalypsis pin tool. Wells treated with DMSO only for 100% viability and media only wells for 0% viability were used as controls.
3. The assay plates were covered and incubated for 48 hours in a 37C, 5% CO2 incubator with controlled humidity.
4. After 48 hours, CellTilter-GloTM luminescent substrate mix (Promega) reagent was added to the assay plate and plates we incubated for 5 min at room temperature.
5. Signal was measured as median relative luminescence units on a ViewLux (PerkinElmer) multiplate reader.
[1] Heske CM, Davis MI, Baumgart JT, Wilson K, Gormally MV, Chen L, Zhang X, Ceribelli M, Duveau DY, Guha R, Ferrer M, Arnaldez FI, Ji J, Tran HL, Zhang Y, Mendoza A, Helman LJ, Thomas CJ. Matrix Screen Identifies Synergistic Combination of PARP Inhibitors and Nicotinamide Phosphoribosyltransferase (NAMPT) Inhibitors in Ewing Sarcoma. Clin Cancer Res. 2017 Dec 1;23(23):7301-7311. doi: 10.1158/1078-0432.CCR-17-1121. Epub 2017 Sep 12. PMID: 28899971; PMCID: PMC6636827.
Potency means the concentration at half of the fitted maximal effect.

Compound | viability | Potency
Nc1ccn([C@@H]2O[C@H](CO)[C@@H](O)C2O)c(=O)n1 (stereo not given in full) | 116% | 
CC(=O)NC[C@H]1CN(c2ccc(N3CCOCC3)c(F)c2)C(=O)O1 | 132% | 
Cc1ccc(Nc2nccc(N(C)c3ccc4c(C)n(C)nc4c3)n2)cc1S(N)(=O)=O |  | 16.6 µM (active)
O=P(O)(O)C(O)(Cn1ccnc1)P(=O)(O)O | 97.8% [at 23.2 µM] | 
O=Nc1c(-c2c(O)[nH]c3cc(Br)ccc23)[nH]c2ccccc12 |  | 1.18 µM (active)
CC1(C)NC(=O)N(c2ccc([N+](=O)[O-])c(C(F)(F)F)c2)C1=O | 65.9% | 
Nc1cc(C(Cl)=C(Cl)Cl)c(S(N)(=O)=O)cc1S(N)(=O)=O | 104% | 
Nc1ccc(S(N)(=O)=O)cc1 | 117% | 
CC[C@]1(O)C[C@H]2CN(CCc3c([nH]c4ccccc34)[C@@](C(=O)OC)(c3cc4c(cc3OC)N(C=O)[C@H]3[C@@](O)(C(=O)OC)[C@H](OC(C)=O)[C@]5(CC)C=CCN6CC[C@]43[C@@H]65)C2)C1 |  | 0.0743 µM (active)
O=C(O)c1cccnc1Nc1cccc(C(F)(F)F)c1 | 84.7% | 
COCCCOc1ccnc(CS(=O)c2nc3ccccc3[nH]2)c1C (stereo not given) | 103% | 
Clc1ccc(C(Cn2ccnc2)OCc2c(Cl)cccc2Cl)c(Cl)c1 (stereo not given) |  | 14.8 µM (active)
CC(C)CC(=O)N[C@H](C(=O)N[C@H](C(=O)N[C@@H](CC(C)C)[C@@H](O)CC(=O)N[C@@H](C)C(=O)N[C@@H](CC(C)C)[C@@H](O)CC(=O)O)C(C)C)C(C)C (Isovaleryl-VV[Sta]A[Sta]-OH) | 86.6% | 
CS(=O)(=O)OCCCCOS(C)(=O)=O | 136% | 
Cc1cc2c(s1)Nc1ccccc1N=C2N1CCN(C)CC1 | 122% | 
Cc1cccc(C#Cc2ccccc2)n1 | 124% | 
COc1c2occc2cc2ccc(=O)oc12 | 118% | 
CCC[C@@H]1C[C@@H](C(=O)N[C@@H]([C@H]2O[C@H](SC)[C@H](O)[C@@H](O)[C@H]2O)[C@@H](C)O)N(C)C1 | 101% | 
Cc1nc(Nc2ncc(C(=O)Nc3c(C)cccc3Cl)s2)cc(N2CCN(CCO)CC2)n1 |  | 0.372 µM (active)
c1cnc2cc3c(cc2n1)C1CNCC3C1 | 102% | 

Compound | viability | Potency
S=c1nc[nH]c2nc[nH]c12 |  | 2.35 µM (active)
Cc1nc(-c2ccc(OCC(C)C)c(C#N)c2)sc1C(=O)O | 108% | 
C=CCc1cc(OC)c(O)c(C(=O)NCCO)c1 | 111% | 
CC(C)c1ccc2c(c1)c(SC(C)(C)C)c(CC(C)(C)C(=O)O)n2Cc1ccc(Cl)cc1 | 83.5% | 
O=c1cc(N2CCOCC2)oc2c(-c3ccccc3)cccc12 | 79.1% | 
COC(=O)N[C@H](C(=O)N[C@@H](Cc1ccccc1)[C@@H](O)CN(Cc1ccc(-c2ccccn2)cc1)NC(=O)[C@@H](NC(=O)OC)C(C)(C)C)C(C)(C)C | 122% | 
O=c1oc2cc(O)ccc2s1 | 98.9% | 
O=C(O)c1cn(-c2ccc(F)cc2)c2cc(N3CCNCC3)c(F)cc2c1=O | 101% | 
Cc1ncc([N+](=O)[O-])n1CC(C)O (stereo not given) | 101% | 
COc1c(O)cc2c(c1O)[C@@H]1O[C@H](CO)[C@@H](O)[C@H](O)[C@H]1OC2=O | 118% | 
COc1cc(C(C)=O)ccc1OCCCN1CCC(c2noc3cc(F)ccc23)CC1 |  | 20.9 µM (active)
Cc1ccc(C(=O)c2cc(O)c(O)c([N+](=O)[O-])c2)cc1 |  | 18.7 µM (active)
O=C(CS(=O)Cc1ccco1)NCC=CCOc1cc(CN2CCCCC2)ccn1 (stereo not given) | 129% | 
CCCCN(CCCC)CCC(O)c1cc2c(Cl)cc(Cl)cc2c2cc(C(F)(F)F)ccc12 (stereo not given) | 113% | 
O=C1CCc2ccc(OCCCCN3CCN(c4cccc(Cl)c4Cl)CC3)cc2N1 |  | 5.26 µM (active)
CCCCc1ccc2nc(NC(=O)OC)[nH]c2c1 |  | 0.0047 µM (active)
Cc1cccc(-c2[nH]ncc2-c2ccc3ncccc3n2)n1 | 114% | 
O=C1c2c(O)cc(O)cc2OC(c2ccc(O)c(O)c2)C1O (stereo not given) | 106% | 
CC(S)C(=O)NCC(=O)O (stereo not given) | 105% | 
O=C(NOCC1CC1)c1ccc(F)c(F)c1Nc1ccc(I)cc1Cl |  | 14.8 µM (active)
